Test results reported in ChEMBL document CHEMBL3433997, “St. Jude Leishmania screening dataset” (2016).

What follows are compounds tested against Solute carrier family 2, facilitated glucose transporter member 1 (Homo sapiens) (UniProt P11166) (assay: ST_JUDE_LEISH: Cytotoxicity at 2uM final concentration against transgenic Leishmania Mexicana promastigotes LmGLUT1 that are glucose transport deficient and complemented with the human glucose transporter GLUT1. Activity is measured by DNA content using SYBR green in vitro).
Assay type: functional

Chain of Solute carrier family 2, facilitated glucose transporter member 1 (Homo sapiens) (P11166 whole entry): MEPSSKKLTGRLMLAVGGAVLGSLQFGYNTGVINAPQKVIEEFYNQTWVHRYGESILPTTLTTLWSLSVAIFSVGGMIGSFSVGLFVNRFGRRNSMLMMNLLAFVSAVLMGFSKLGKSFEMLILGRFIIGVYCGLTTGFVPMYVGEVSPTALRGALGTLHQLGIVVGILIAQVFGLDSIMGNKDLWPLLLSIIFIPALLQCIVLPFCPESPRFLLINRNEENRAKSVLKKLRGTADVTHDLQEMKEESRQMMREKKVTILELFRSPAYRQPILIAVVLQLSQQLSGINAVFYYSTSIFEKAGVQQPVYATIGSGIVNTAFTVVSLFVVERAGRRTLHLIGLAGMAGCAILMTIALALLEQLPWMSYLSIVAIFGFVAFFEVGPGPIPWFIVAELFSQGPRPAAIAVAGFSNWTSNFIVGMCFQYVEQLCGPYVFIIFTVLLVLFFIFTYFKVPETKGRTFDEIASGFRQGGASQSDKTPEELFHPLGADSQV

First: O=C(Nc1ccccc1N1CCOCC1)c1ncoc1-c1ccccc1C(F)(F)F
Second: CN(C)c1ccc(-c2ccc(C(=O)NC3CCN(Cc4cccc(C(F)(F)F)c4)CC3)s2)cc1
The inhibition of the first is lower: 3.99% for the first, 4.91% for the second.

Going from `O=C(CSc1nc(-c2ccccc2Cl)ns1)Nc1cccc(Cl)c1` to `CC(=O)c1ccc(NC(=O)CSc2nc(-c3ccccc3Cl)ns2)cc1`, the inhibition rises from 1.59% to 2.79%.

Compared with `CN1CCN(c2ccc(-c3cccc(NC(=O)c4cccc(Cl)c4)c3)nn2)CC1`, `O=C(Nc1cccc(-c2ccc(NCCCN3CCCC3)nc2)c1)c1ccccc1` is higher in inhibition: 2.62% for the first, 5.13% for the second.

First: Clc1ccc2c(NN=Cc3ccco3)ccnc2c1
Second: c1ccc(Oc2ccc(Nc3ccnc4cc(-c5ccc(CN6CCOCC6)o5)ccc34)cc2)nc1
The inhibition of the first is higher: 3.59% for the first, -1.57% for the second.

Compared with `CC(=O)c1ccc(-c2ccc(C(=O)NCCCCN3CCC(c4ccc5c(c4OCC(N)=O)CCCC5)CC3)cc2)s1`, `COc1c(C2CCN(CCCCNC(=O)c3ccc(-c4ccc(C#N)cc4)nc3)CC2)ccc2c1CCCC2` is higher in inhibition: 1.36% for the first, 1.52% for the second.

Compared with `CN(Cc1cc(C(F)(F)F)cc(C(F)(F)F)c1)C(=O)C1CNCC1c1ccc(F)cc1` (stereo not given), `CN1CCC(NCc2ccc(-c3ccc(C(F)(F)F)cc3)cc2)CC1` is lower in inhibition: 6.61% for the first, -0.71% for the second.

Going from `Nc1c2c(nc3ccc(NC(=O)CCCc4ccccc4)cc13)CCCC2` to `CC1(C)N=C(NC(=O)c2ccc([N+](=O)[O-])cc2)N=C(N)N1OCc1ccc2ccccc2c1`, the inhibition rises from 1.07% to 3.85%.

Compared with `CN1C(C)(C)CC(NC(=O)c2ccc(-c3cc4cc(Cl)c(Cl)cc4[nH]3)o2)CC1(C)C`, `CC(C)[C@H](NC(=O)c1ccc(O)c(-c2ccc(Cl)c(Cl)c2)c1)C(=O)NCCN(C)C` is lower in inhibition: 4.77% for the first, 0.25% for the second.

Going from `O=C(Nc1ccc(-c2cccc(-c3nc4cc(C(F)(F)F)ccc4[nH]3)c2)cc1)Nc1ccc(F)c(F)c1F` to `O=C(Cn1c(CCc2cccc(F)c2F)nc(=O)c2ccccc21)N(CCN1CCCCC1)Cc1ccc(-c2ccc(C(F)(F)F)cc2)cc1`, the inhibition rises from 0.81% to 6.02%.

Going from `CN1CCC(N2CCN(Cc3cccc(-c4ccc(-c5nc6ccccc6[nH]5)cc4)c3)CC2)CC1` to `c1ccc2[nH]c(-c3ccc(-c4ccc(CNCCc5ccncc5)cc4)s3)nc2c1`, the inhibition rises from 2.84% to 8.39%.

First: Cc1ccc(OCC2CCN(c3ncc(C(=O)NCCCN4CCCC4=O)cc3Cl)CC2)cc1
Second: COCCN1CCC(CN(C)CC(C)(C)c2nc(-c3ccc(Cl)c(O)c3)c(-c3ccncc3)[nH]2)CC1
The inhibition of the first is lower: 1.15% for the first, 2.73% for the second.

Going from `Cc1sc(C)c(C(F)(F)F)c1CNCCCNc1cc(=O)c2ccccc2[nH]1` to `COc1cc(CNCCCNc2cc(=O)c3ccccc3[nH]2)c2c(c1)C(C)CN2C(=O)OC(C)(C)C` (stereo not given), the inhibition rises from 4.01% to 9.27%.

Going from `Cc1ccc(O)c(-c2cc(C(=O)Nc3ccc(S(=O)(=O)N4CCCC(C)C4)cc3)[nH]n2)c1` (stereo not given) to `CC1CCCN(c2ccc(NC(=O)c3cccs3)cc2[N+](=O)[O-])C1` (stereo not given), the inhibition rises from -0.03% to 1.22%.

First: N=C(N)NN=C1C=Cc2cccc3cccc1c23
Second: COc1cccc2c(NCCNc3ccnc4c(OC)cccc34)ccnc12
The inhibition of the first is lower: -1.8% for the first, 6.77% for the second.

First: CCCCCCOc1ccc(N2C(N)=NC(N)=NC2(C)C)cc1
Second: c1ccc(OCCCCN2CCCCC2)cc1
The inhibition of the first is higher: 1.45% for the first, 0.95% for the second.

First: N#Cc1ccc(N/C(=N\c2ccc(-c3ccccc3)cc2)NCc2cccnc2)c(O)c1
Second: COc1cc2nc(Nc3ccc4c(cnn4Cc4ccccc4)c3)nc(Nc3ccc4c(cnn4Cc4ccccc4)c3)c2cc1OC
The inhibition of the first is higher: 6.14% for the first, 2.6% for the second.

Compared with `CCCCNS(=O)(=O)c1ccc(NC(=O)c2cc([N+](=O)[O-])ccc2Cl)cc1`, `CCCCNC[C@@H](O)[C@H](Cc1ccccc1)NC(=O)c1cc2c3c(c1)c(CC)cn3CCS(=O)(=O)N2C` is higher in inhibition: 2.21% for the first, 2.53% for the second.

Compared with `COc1ccc(-c2nc3cccnc3n2CC(=O)Nc2cc(Cl)c(Cl)cc2Cl)c(OC)c1`, `COCCn1c(SC(C)C(=O)Nc2cc(C(F)(F)F)ccc2Cl)nc2ccccc2c1=O` (stereo not given) is higher in inhibition: -3.62% for the first, 0.17% for the second.

Going from `Cc1cc(N(C)C2CCN(C)C2)nc(Nc2ccccc2Cl)n1` (stereo not given) to `CC(C)C1CCc2nc(N)nc(N)c2C1` (stereo not given), the inhibition rises from 1.12% to 2.52%.

Compared with `C#CCOc1ccc2ccccc2c1CNCCCCCCNCc1c(OCC#C)ccc2ccccc12`, `CCCCOC(=O)C1=C(C)NC2=C(C(=O)CCC2)C1c1ccc(OC)c(Br)c1` (stereo not given) is lower in inhibition: 8.53% for the first, 0.77% for the second.
